We go through 18 compounds from PubChem BioAssay (NCATS).

Structures are written as SMILES. Results filed as inconclusive are left out. Where a call stands in place of a potency, no number is given. Calls of active or inactive are those of the source. Calls come from the whole dose curve; as a rule, active = well fitted inhibition curve with a large enough effect; inconclusive = small, poorly fitted or top-dose-only effect; inactive = flat fitted curve, though single readings scatter.

Calcium and integrin-binding protein 1 (Homo sapiens), sequence (Q99828 whole entry, looked up): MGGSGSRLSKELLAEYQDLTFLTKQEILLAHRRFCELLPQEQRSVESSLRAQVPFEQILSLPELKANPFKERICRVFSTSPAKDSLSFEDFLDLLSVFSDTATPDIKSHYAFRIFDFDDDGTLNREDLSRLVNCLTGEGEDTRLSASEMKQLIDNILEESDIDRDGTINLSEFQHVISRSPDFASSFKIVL

The target in the assay is Calcium and integrin-binding protein 1 (Homo sapiens) (UniProt Q99828). The assay can be described thus: Primary qHTS for Identification of Calcium Integrin Binding Protein 1 (CIB1) Competitor (AID 1508620).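 Note: GST tagged CIB1 binding a fluorescein labelled alphaIIb integrin peptide tracer; top concentration of the series differs between compounds.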 The note with it: CIB1-GST / FITC-alphaIIb peptide fluorescence polarization; series mostly up to 114 µM. The method, boiled down:
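Fluorescence polarization competition: CIB1-GST (1 uM final) preincubated with compound 15 min at room temperature, then FITC-labeled alphaIIb peptide (100 nM final) added for another 15 min. Polarization read at Ex 480/Em 540.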
A general note: qHTS replaces the single test concentration by a dilution series.
Turning to `COC(=O)C1(C)CCC2(C(=O)O)CCC3(C)C(=CCC4C5(C)CC(O)C(OC6OCC(O)C(O)C6O)C(C)(CO)C5CCC43C)C2C1` (stereo not drawn), the Potency entry is “inactive”.
The same measure, in the same setting: the result for `C/C=C/C=C/C(O)=C1\C(=O)[C@]2(C)C3C(C(=O)CC/C=C/C)=C(O)C4(C)C1[C@]1(C)O[C@@]4(O)[C@@]3(C)O[C@@]12O` reads “inactive”; that for `C=C1CCC2C(C(C)(C)O)CCC2(C)CC(O)C(=C)CCC1O` (stereo not drawn), “inactive”; that for `CC(=O)O[C@H]1C[C@@]2(C)[C@@H](CC[C@H]3[C@@]4(C)C=CC(=O)[C@@H](C)[C@@H]4[C@H](O)C(=O)[C@@]32C)/C1=C(/CCC=C(C)C)C(=O)O`, “inactive”.
As for `CC(=O)OC1/C(C)=C/C(=O)C(OC(C)=O)C(C)(C)/C=C/C(C)C(=O)C2(OC(C)=O)CC(C)C(OC(=O)c3ccccc3)C12` (stereo not drawn), the Potency result is “inactive”.
For `C=CC1C(OC2OC(CO)C(O)C(O)C2O)OC=C(C(=O)OC)C1CC(=O)OCC1C(C)C(O)CC1C(CO)COC(=O)CC1C(C(=O)O)=COC(OC2OC(CO)C(O)C(O)C2O)/C1=C\C` (stereo not drawn), the Potency entry was “inactive”.
As to `C[C@@H]1O[C@@H](O[C@@H]2[C@@H](O[C@@H]3O[C@@H](C)[C@H](O[C@@H]4OC[C@H](O)[C@H](O[C@@H]5OC[C@@H](O)[C@H](O)[C@H]5O)[C@H]4O)[C@@H](O[C@@H]4OC[C@](O)(CO)[C@H]4O)[C@H]3O)[C@H](OC(=O)[C@]34CCC(C)(C)C[C@H]3C3=CCC5[C@@]6(C)C[C@H](O)[C@H](O[C@@H]7O[C@H](CO[C@@H]8OC[C@H](O)[C@H](O)[C@H]8O)[C@@H](O)[C@H](O)[C@H]7O)C(C)(C)C6CC[C@@]5(C)[C@]3(C)C[C@H]4O)OC[C@H]2O)[C@H](O)[C@H](O)[C@H]1O` (stereo partly drawn), the activity change, negative = inhibition is -4.21% [at 12.4 µM] (inactive).
With `COC1/C=C/C(C)(O)C(SCC(N)C(=O)O)CC(=O)OC(C)C(C)CC/C=C/1C` (stereo not drawn), the Potency result is “inactive”.
On to `CC(c1ncncc1F)C(O)(Cn1cncn1)c1ccc(F)cc1F` (stereo not drawn), for which the Potency entry was “inactive”.
On to `C[C@@H]1O[C@@H](O[C@H]2[C@H](O)[C@@H](O)[C@H](O[C@H]3[C@H](O[C@H]4CC[C@@]5(C)C(=CC[C@@H]6C5CC[C@]5(C)[C@@H]7[C@H](C[C@@H]65)O[C@]5(CC[C@@](C)(CO[C@@H]6O[C@H](CO)[C@@H](O)[C@H](O)[C@H]6O)O5)[C@H]7C)C4)O[C@H](CO)[C@@H](O)[C@@H]3O)O[C@@H]2CO)[C@H](O)[C@H](O)[C@H]1O` (stereo partly drawn), for which the Potency entry is “inactive”.
The same measure, in the same setting: the result for `NC(=O)c1csc(C2OC(CO)C(O)C2O)n1` (stereo not drawn) reads “inactive”.
Regarding `C/C=C/c1ccc2c(c1)[C@@H](C)[C@H](c1ccc(O)cc1)O2`, the Potency result is “inactive”.
For `CC(=O)O[C@@H]1[C@H](O)[C@@H](O[C@@H]2O[C@@H](C)[C@H](O[C@@H]3OC[C@@H](O)[C@H](O[C@@H]4OC[C@@H](O)[C@H](O)[C@H]4O)[C@H]3O)[C@@H](O[C@@H]3O[C@H](CO)[C@@H](O)[C@H](O)[C@H]3O)[C@H]2O)[C@H](OC(=O)[C@]23CCC(C)(C)C[C@H]2C2=CCC4[C@@]5(C)CC[C@H](O[C@@H]6O[C@H](C(=O)O)[C@@H](O)[C@H](O[C@@H]7OC[C@@H](O)[C@H](O)[C@H]7O)[C@H]6O[C@@H]6O[C@H](CO)[C@H](O)[C@H](O)[C@H]6O)[C@@](C)(C=O)C5CC[C@@]4(C)[C@]2(C)CC3)O[C@@H]1C` (stereo partly drawn), the activity change, negative = inhibition was -6.59% [at 12.4 µM] (inactive).
`CC(=O)O[C@@H]1c2c3c(cc(O)c2C(=O)O[C@@H]1C)O[C@@]1(C)[C@@H](O)C[C@H]2C(C)(C)C(=O)C=C[C@]2(C)[C@@H]1C3`: the Potency result was “inactive”.
On to `C=C1[C@H](OC(C)=O)[C@H]2[C@@H](OC(C)=O)[C@](C)(OC(C)=O)C[C@]2(OC(C)=O)C(=O)[C@H](C)/C=C/C(C)(C)C(=O)[C@H](OC(=O)C(C)C)[C@H]1OC(C)=O`, for which the Potency entry is “inactive”.
As to `COc1ccc([C@@]2(O)c3c(ccc(CC=C(C)C)c3O)NC(=O)[C@@H]2OC)cc1`, the Potency result is “inactive”.
Still for that read-out and setting: the entry for `CC(C)/C=C1\NC(=O)C(C(C)C)n2c1nc1c(c2=O)C=CC=CO1` (stereo not drawn) is “inactive”; for `C=C1CCC2C(C)(C)C(O)CCC2(C)C1CCC(C)CCO` (stereo not drawn) it is “inactive”.
